HttQ103 aggreg = reduces HttQ103-GFP aggregates in PC12 cells. PC12 HttQ103-GFP aggregates, Acumen cytometry, 40 h. Potency, µM (doses to about 46.1 µM), without a hit: at the highest dose activity change, negative = inhibition, most hits filed as inhibitors. actives 1.1% (n = 220,000). AID 1688; also: potency is read from the fitted curve at half-maximal effect; % is scaled to controls: 0 for no effect and ±100 for the full control effect; nearly all actives have a fitted effect of over 60% in size
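Huntingtin Q103 exon 1–GFP aggregates in induced PC12 cells (100 nM tebufenozide) were quantified by cytometry from lysates, with compounds dosed in titration.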
IMPase Li cell = membrane-permeable IMPase blocker, potentiated with lithium; CHO-M1 cells, IP1 TR-FRET (IP-One), carbachol + lithium; Potency, µM (series often up to 59.4 µM), inactives show at the top dose activity, negative = IMPase inhibition, actives largely listed as inhibitors; actives 0.35% (n = 210,000); AID 1457;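 also: IP1 builds up when IMPase is blocked and the TR-FRET signal falls; potency is read from the fitted curve at half-maximal effect; plate controls were basal vehicle for no effect and high inhibitor control for full effect; nearly all actives have a fitted effect of over 50% in size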
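Lithium-sensitised IP1 accumulation assay; M1-expressing CHO cells treated 30 min at 37C with compound. Competitive antibody detection by time-resolved FRET followed a 10 min room-temperature lysis step.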
ALDH1A1 inh = blocks purified human ALDH1A1 activity; AID 1030; Purified ALDH1A1, NADH fluorescence, propionaldehyde substrate; actives 7.3% (n = 220,000); Potency, µM (doses to about 75.3 µM), for the others: at the highest dose activity, negative = inhibition, usual class: inhibitors; P00352; active = well fitted inhibition curve with a large enough effect, not every such curve was filed as active; inconclusive = small, poorly fitted or top-dose-only effect, or another doubt; inactive = no such curve, though single readings can be large or run the other way;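 also: potency is read from the fitted curve at half-maximal effect; plate controls were no enzyme wells and a reference inhibitor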
IMPase inh = cell-permeable inhibitors of inositol monophosphatase (IMPase) | inhibition (IP1 accumulation), % at 46.1 µM | CHO-M1 cells, IP1 accumulation, HTRF TR-FRET ratio | 120,000 tested, under 10 active | P97697 | AID 901; active = well fitted curve in the direction sought with a large enough effect in the signal ratio, not every such curve was filed as active; inconclusive = small, poorly fitted or top-dose-only effect, or a change in a side signal; inactive = no such curve, though single readings can be large or run the other way; the % refers to the signal ratio;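 also: cells stimulated with carbachol in lithium chloride buffer; plate controls were DMSO basal wells for no effect and reference inhibitor wells for full effect; higher means more IMPase inhibition seen as more IP1 and lower FRET ratio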
Target sequence (P97697 whole entry, looked up): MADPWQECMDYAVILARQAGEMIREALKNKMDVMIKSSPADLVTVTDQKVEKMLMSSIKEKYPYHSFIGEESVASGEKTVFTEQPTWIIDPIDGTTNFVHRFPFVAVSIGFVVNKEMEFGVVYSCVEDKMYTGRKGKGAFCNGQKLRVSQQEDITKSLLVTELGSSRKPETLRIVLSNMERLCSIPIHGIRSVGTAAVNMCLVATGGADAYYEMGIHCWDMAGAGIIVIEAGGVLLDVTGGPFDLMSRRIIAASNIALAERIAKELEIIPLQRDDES
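Carbachol-driven Gq signalling in CHO-M1 cells (2000/well) generates IP1. Compounds that block IMPase raise IP1 and so reduce the FRET signal from Eu-anti-IP1 and d2-IP1 after a 10 min room-temperature lysis.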
HTT ATP protect = protects HTT-Q103 PC12 cells, measured by ATP. PC12 HTT-Q103 induced, cytoprotection, ATP luminescence, 40 h. Potency, µM (doses to about 56.4 µM), without a hit: cytoprotection (ATP increase), hits mostly activators. actives 0.14% (n = 230,000); also: potency is read from the fitted curve at half-maximal effect; % of control where 0% means no effect; nearly all actives have a fitted effect of over 45% in size
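Cells were plated at 1500 per well in phenol red-free DMEM with 5% equine and 5% calf serum. Tebufenozide (100 nM final) and compounds were added, then ATPlite reagent, and luminescence was read.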
HPGD inh = HPGD (human) dehydrogenase inhibition; purified HPGD, NADH fluorescence kinetic, PGE2 substrate; Potency, µM, for the others: at the highest dose activity change, negative = inhibition, actives largely listed as inhibitors; actives 4.3% (n = 150,000); active = well fitted inhibition curve with a large enough effect, not every such curve was filed as active; inconclusive = small, poorly fitted or top-dose-only effect, or another doubt; inactive = no such curve, though single readings can be large or run the other way; also: potency is read from the fitted curve at half-maximal effect; % is scaled to controls: 0 for no effect and ±100 for the full control effect
Target sequence (P15428 whole entry, looked up): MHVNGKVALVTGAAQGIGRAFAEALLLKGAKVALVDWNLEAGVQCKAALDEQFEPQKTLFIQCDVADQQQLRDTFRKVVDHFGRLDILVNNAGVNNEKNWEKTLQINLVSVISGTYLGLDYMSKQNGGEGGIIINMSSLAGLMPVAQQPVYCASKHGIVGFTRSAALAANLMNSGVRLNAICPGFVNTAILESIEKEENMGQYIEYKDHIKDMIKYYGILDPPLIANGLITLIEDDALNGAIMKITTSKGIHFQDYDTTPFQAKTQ
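NADH formation kinetics: reaction with 30 uM PGE2 and 1 mM NAD+ (final), 20 nM enzyme, Tris-HCl pH 8 with Tween 20, after 15 min compound preincubation at room temperature. Fluorescence change, last versus first of five reads.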
* marks the source's active call; other numbers are inactive results; ? = inconclusive; . = no result shown; [ ] = remark or other dose. Shown are actives, neighbours in structure and some others; about 9.4% of the full set was active somewhere. Unless noted, calls follow the shape of the dose curve; as a rule, active = well fitted curve in the direction sought with a large enough effect; inconclusive = small, poorly fitted or top-dose-only effect, or another doubt; inactive = no such curve, though single readings can be large; an effect the other way counts as inactive or inconclusive.

SMILES	HttQ103 aggreg	IMPase Li cell	ALDH1A1 inh	IMPase inh	HTT ATP protect	HPGD inh
CN1CCN(C2=Cc3ccccc3Sc3cc(F)c(Cl)cc32)CC1	?	18.7%	5.62µM*	22.1	-3.6%[10 µM]	28.2µM*
CC(=O)N1C(O)CC(C)N1c1ccccc1 (stereo not drawn)	9.8%	-2.0%	6.8%	.	0.7%[10 µM]	-1.5%
O=C(CCN1CCCCC1)c1csc2ccccc12	.	-2.0%	0.141µM*	.	-8.5%[10 µM]	-13.1%
C=C(C(C)=O)C(O)c1cccc(OC)c1 (stereo not drawn)	.	-3.1%	14.8%	.	24.3%	-10.2%
CC(=O)Nc1ccc(NC(=O)C2CCN(C(=O)c3cccs3)CC2)cc1	13.7%[9.22 µM]	-1.9%	12.6µM*	.	17.4%[10 µM]	.
CCCc1cc(C(=O)N2CCN(C(c3ccccc3)c3ccccc3)CC2)no1	22.4µM*	37.6%[38.3 µM]	-5.2%	19.0	-15.7%[10 µM]	-5.0%
Cc1cc(NC(=O)C2CCCCC2)nc2c1c(=O)oc1ccccc12	?	10.2%[38.3 µM]	?	2.5	6.2%	-19.3%
CC#N	.	2.3%	-0.5%	.	-2.5%	-9.0%
Cc1ccc(NC(=O)CSc2nc(C)c(Cc3ccccc3)c(=O)[nH]2)cc1	?	4.8%	?	0.8	-89.4%	.
O=C(Nc1ccc(C(=O)N2CCCCC2)cc1)C1CCCCC1	-2.0%	1.8%[38.3 µM]	?	5.8	-0.6%	2µM*
O=C(CSCc1ccccc1Cl)NNC(=S)Nc1ccccc1	6.1%	12.5%[38.3 µM]	14.1µM*	-0.6	0.1%	-20.6%
N#C/C(=C\c1ccc(-c2ccc(C(=O)O)cc2)o1)C(=O)Nc1ccccc1C(=O)O	.	.	.	0.8	.	.
COC(=O)c1c(NC(=O)CN2CCC3(O)CCCCC3C2c2cc(OC)ccc2OC)sc(C)c1C (stereo not drawn)	-14.4%	7.4%	?	.	13.7%[10 µM]	?
Cc1ccc(C(=O)O/N=C2\CC3CCC2(C)C3(C)C)cc1 (stereo not drawn)	0.7%	0.5%	12.6µM*	1.7[0.0738 µM]	3.0%[10 µM]	-5.4%
CC1(NC[C@@H](O)COc2cccc3[nH]ccc23)CCC(C(C)(C)NC(=O)CBr)CC1 (stereo partly drawn)	.	.	.	.	35.5%[1.9 µM]	.
Cc1cc2c(ncn2Cc2ccccc2)c([N+](=O)[O-])c1C	3.0%	27.0%[38.3 µM]	?	5.8	7.8%	20µM*
COC(=O)CSc1nc(C)cc(C)c1C#N	-2.2%[9.22 µM]	0.2%	-0.4%	.	-2.5%[10 µM]	.
COCCN(C(=O)C(F)(F)F)C(C(=O)NC1CCCCC1)c1ccco1 (stereo not drawn)	-1.9%	8.2%[38.3 µM]	4.74µM*	-7.8	-2.1%	-11.4%
CCOC(=O)c1ccc(-n2c(CN3CCC(C(N)=O)CC3)nc3ccc([N+](=O)[O-])cc3c2=O)cc1	6.9%	19.0%	8.91µM*	.	-4.5%	.
O=C(Nc1ccc(Cl)cc1C(=O)O)c1ccc2c(c1)C(=O)N(Cc1ccco1)C2=O	0.6%	-9.3%	3.77µM*	.	-12.4%[0.074 µM]	?
O=C(Nc1ccc(Nc2ccccc2)cc1)c1ccc(Br)o1	-16.4%	-13.1%[38.3 µM]	4.9%	9.0	-6.1%	28.2µM*
CCc1sc(C(C2C(=O)CC(C)(C)CC2=O)C2C(=O)CC(C)(C)CC2=O)cc1[N+](=O)[O-]	-12.6%[9.22 µM]	15.1%	14.1µM*	.	9.4%[10 µM]	.
NC(=O)/C=C/C(=O)Nc1ccc(Cl)cc1	?	-5.1%	2.24µM*	.	-183.9%	.
Cc1ccccc1CSc1nnc([C@@H]2CCCN2)o1	3.6%[9.22 µM]	.	.	.	23.2%[10 µM]	.
